Assay results from the supplement of paper PMC10849652.
About 7,900 targets were measured; listed, in parts, are those with a hit and a random draw of the rest. About 0.6% of all pairs of compound and target were hits. A number with no mark means an inactive call.

How the values were obtained:
Assay in all cases: log2 fold change, soluble protein after heating vs DMSO (PISA); higher = thermal stabilisation; K562 cells, 10 uM, 30 min; active = over 0.2 and 3.5 SD of the protein, either way, in both replicates (recomputed)
erlotinib = compound: C#Cc1cccc(Nc2ncnc3cc(OCCOC)c(OCCOC)cc23)c1 [erlotinib]
How it was run: (§1)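 Values are thermal stability changes relative to control samples and are taken from duplicates. They are stated as log2 fold changes. Before quantification by TMTpro 16plex LC-MS/MS with equalised channel sums, K562 cells at 2×10^6 cells/mL were treated with 10 μM compound for 30 min, heated in aliquots for 3 min across 48°C-58°C, pooled, extracted in PBS with 0.5% NP-40 at 4°C, and centrifuged at 21,000xg for 90 min to give the soluble supernatant.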

[1] = compound: C/C(=N\NC(=O)C1=CC(=CC=C1)S(=O)(=O)N2CCOCC2)/C3=C(C=CC(=C3)Cl)O
How it was run: as §1

[2] = compound: C1=CC(=C(C=C1Cl)C2=NC3=NC=CN=C3C(=N2)NC4=CC=NC=C4)F
How it was run: as §1

[3] = compound: C1=CC(=CC=C1C2=NC3=C(N2)C=C(C=C3)C(=O)N)OC4=CC=C(C=C4)Cl
How it was run: as §1

[4] = compound: C1=CC2=C(C=CC(=C2)/C=C\3/C(=O)NC(=NCC4=CC=CS4)S3)N=C1
How it was run: as §1

[5] = compound: C1=CC2=NC=CN=C2C=C1/C=C/3\C(=O)NC(=O)S3
How it was run: as §1

[6] = compound: C1=CC=C(C=C1)C2=NC(=C(N2)C3=CC=NC=C3)C4=CC(=C(C=C4)Cl)O
How it was run: as §1

[7] = compound: C1=CC=C2C(=C1)C3=NNC4=CC=CC(=C43)C2=O
How it was run: as §1

[8] = compound: C1CCN(C1)C(=O)NC2=CC=CC(=C2)NC3=NC=C(C(=N3)NCCC4=CN=CN4)Br
How it was run: as §1

[9] = compound: C1CN(CCC1(CC2=CC=C(C=C2)Cl)N)C3=NC=NC4=C3C=CN4
How it was run: as §1

IRAK-1-4 Inhibitor I = compound: C1COCCN1CCN2C3=CC=CC=C3N=C2NC(=O)C4=CC(=CC=C4)[N+](=O)[O-] [IRAK-1-4 Inhibitor I]
How it was run: as §1

ibrutinib = compound: C=CC(=O)N1CCC[C@@H](n2nc(-c3ccc(Oc4ccccc4)cc3)c3c(N)ncnc32)C1 [ibrutinib]
How it was run: as §1

[10] = compound: CC(=O)c1cnc2ccc(-c3cc(Cl)c(O)c(Cl)c3)nc2c1N[C@H]1CC[C@H](CN(C)C)CC1
How it was run: as §1

ralimetinib = compound: CC(C)(C)Cn1c(N)nc2ccc(-c3[nH]c(C(C)(C)C)nc3-c3ccc(F)cc3)nc21 [ralimetinib]
How it was run: as §1

[11] = compound: CC(C)(O)CC(=O)NCCn1ccc2ncnc(Nc3ccc(Oc4cccc(C(F)(F)F)c4)c(Cl)c3)c21
How it was run: as §1

[12] = compound: CC(C)C1=C2N=C(C=C(N2N=C1)NCC3=CC=CC=C3)NCCCCCCN
How it was run: as §1

[13] = compound: CC(C)C[C@@H](C=O)NC(=O)[C@H](CC(C)C)NC(=O)[C@H](CC(C)C)NC(=O)OCc1ccccc1
How it was run: as §1

pinometostat = compound: CC(C)N(C[C@H]1O[C@@H](n2cnc3c(N)ncnc32)[C@H](O)[C@@H]1O)[C@H]1C[C@@H](CCc2nc3cc(C(C)(C)C)ccc3[nH]2)C1 [pinometostat]
How it was run: as §1

[14] = compound: CC1=C(C(CC(=O)N1)C2=CC=C(C=C2)C(F)(F)F)C(=O)NC3=C(C=C4C(=C3)C=NN4)F
How it was run: as §1

[15] = compound: CC1=C(C2=C(C=C1)C(=O)C3=CC=CC=C3N2CCCN)C
How it was run: as §1

UniProt Q969G3, sequence (Q969G3 whole entry, looked up): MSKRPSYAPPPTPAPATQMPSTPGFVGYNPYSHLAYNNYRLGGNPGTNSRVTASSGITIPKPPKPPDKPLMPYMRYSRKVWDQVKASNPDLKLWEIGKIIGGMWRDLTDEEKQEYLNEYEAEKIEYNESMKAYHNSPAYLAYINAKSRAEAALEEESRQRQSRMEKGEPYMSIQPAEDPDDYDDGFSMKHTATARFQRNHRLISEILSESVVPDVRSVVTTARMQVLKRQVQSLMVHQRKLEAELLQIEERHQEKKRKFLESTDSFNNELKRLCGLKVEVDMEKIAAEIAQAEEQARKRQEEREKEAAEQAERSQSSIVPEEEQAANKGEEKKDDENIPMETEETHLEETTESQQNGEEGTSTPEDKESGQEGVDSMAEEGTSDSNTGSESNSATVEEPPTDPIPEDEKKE
UniProt O76094, sequence (O76094 whole entry, looked up): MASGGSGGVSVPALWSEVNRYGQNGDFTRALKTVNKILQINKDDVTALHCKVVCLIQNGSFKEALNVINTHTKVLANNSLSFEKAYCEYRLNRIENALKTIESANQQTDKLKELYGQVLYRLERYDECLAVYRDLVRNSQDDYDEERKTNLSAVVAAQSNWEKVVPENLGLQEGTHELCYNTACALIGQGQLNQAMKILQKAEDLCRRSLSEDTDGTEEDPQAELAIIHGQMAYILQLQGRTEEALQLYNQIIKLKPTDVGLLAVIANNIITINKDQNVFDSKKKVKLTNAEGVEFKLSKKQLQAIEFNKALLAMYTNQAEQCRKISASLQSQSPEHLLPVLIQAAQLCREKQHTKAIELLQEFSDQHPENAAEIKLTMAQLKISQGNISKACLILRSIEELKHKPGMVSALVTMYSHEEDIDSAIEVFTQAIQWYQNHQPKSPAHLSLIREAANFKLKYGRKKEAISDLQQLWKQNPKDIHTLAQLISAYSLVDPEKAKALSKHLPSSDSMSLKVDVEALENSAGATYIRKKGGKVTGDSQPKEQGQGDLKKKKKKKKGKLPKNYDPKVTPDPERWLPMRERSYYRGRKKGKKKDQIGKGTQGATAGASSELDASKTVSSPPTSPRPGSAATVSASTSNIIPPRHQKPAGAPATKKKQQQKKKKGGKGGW
UniProt Q8NEW0, sequence (Q8NEW0 whole entry, looked up): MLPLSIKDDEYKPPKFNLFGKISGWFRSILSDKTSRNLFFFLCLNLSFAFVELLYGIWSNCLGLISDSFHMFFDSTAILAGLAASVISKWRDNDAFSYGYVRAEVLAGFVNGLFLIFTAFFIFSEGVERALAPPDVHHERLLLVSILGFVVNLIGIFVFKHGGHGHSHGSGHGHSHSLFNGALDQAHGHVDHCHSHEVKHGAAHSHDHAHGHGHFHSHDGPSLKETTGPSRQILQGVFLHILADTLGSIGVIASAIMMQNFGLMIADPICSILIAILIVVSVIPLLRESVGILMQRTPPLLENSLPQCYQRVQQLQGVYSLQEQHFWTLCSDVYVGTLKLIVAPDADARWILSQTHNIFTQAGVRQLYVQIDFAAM
UniProt P08240, sequence (P08240 whole entry, looked up): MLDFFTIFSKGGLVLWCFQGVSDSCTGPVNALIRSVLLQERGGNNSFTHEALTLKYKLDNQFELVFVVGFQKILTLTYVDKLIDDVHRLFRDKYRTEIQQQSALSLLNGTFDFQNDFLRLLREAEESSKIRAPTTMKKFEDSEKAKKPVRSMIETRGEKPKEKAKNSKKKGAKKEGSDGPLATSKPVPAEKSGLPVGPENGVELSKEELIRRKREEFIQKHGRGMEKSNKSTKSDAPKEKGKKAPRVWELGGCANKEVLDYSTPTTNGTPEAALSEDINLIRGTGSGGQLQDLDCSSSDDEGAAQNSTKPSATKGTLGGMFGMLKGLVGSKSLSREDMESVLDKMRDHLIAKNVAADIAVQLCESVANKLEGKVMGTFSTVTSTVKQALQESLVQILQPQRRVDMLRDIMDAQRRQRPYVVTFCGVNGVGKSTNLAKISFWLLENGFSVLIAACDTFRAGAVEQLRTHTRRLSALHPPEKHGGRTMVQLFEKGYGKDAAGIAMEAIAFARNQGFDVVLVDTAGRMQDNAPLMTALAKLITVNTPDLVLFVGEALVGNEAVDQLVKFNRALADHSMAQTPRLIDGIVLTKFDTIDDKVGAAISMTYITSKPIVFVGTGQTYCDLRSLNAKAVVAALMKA
UniProt Q92581, sequence (Q92581 whole entry, looked up): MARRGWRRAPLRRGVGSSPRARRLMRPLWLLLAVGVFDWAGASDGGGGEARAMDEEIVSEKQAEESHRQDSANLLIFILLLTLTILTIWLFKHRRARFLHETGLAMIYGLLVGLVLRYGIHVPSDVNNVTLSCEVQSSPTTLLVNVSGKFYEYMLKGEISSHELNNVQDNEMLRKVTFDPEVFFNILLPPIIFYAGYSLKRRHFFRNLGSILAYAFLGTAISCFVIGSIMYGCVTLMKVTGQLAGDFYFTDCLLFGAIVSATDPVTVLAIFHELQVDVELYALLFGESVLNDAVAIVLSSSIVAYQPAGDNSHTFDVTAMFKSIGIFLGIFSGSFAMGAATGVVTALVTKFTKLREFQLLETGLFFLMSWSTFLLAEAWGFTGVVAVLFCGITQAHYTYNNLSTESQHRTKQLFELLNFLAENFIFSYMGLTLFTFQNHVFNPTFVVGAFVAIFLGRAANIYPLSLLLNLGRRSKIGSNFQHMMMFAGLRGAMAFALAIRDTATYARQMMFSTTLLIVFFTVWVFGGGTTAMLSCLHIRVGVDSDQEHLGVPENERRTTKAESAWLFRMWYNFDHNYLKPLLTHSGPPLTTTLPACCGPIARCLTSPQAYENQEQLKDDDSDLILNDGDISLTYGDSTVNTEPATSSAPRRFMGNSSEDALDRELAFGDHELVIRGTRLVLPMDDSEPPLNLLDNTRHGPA
UniProt O75663, sequence (O75663 whole entry, looked up): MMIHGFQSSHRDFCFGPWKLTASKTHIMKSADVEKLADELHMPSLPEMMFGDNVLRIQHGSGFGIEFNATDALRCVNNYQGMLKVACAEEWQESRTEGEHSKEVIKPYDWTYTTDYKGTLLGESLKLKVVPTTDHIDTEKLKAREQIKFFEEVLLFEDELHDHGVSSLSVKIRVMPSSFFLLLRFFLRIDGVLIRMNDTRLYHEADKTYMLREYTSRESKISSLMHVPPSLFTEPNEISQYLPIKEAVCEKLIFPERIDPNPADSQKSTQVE
UniProt Q08170, sequence (Q08170 whole entry, looked up): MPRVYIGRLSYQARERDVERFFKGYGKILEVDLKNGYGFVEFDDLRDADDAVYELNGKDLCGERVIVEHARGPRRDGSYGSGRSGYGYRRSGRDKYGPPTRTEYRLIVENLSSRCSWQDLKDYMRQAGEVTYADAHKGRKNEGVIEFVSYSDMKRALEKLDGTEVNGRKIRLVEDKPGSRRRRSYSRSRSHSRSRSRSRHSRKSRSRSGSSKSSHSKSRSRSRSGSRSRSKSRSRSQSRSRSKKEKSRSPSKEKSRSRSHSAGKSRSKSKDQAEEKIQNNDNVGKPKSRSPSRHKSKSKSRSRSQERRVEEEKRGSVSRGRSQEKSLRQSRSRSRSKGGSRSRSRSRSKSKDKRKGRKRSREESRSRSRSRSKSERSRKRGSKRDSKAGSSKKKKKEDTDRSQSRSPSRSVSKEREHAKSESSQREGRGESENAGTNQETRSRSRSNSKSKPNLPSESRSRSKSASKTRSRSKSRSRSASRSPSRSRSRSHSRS
UniProt Q99805, sequence (Q99805 whole entry, looked up): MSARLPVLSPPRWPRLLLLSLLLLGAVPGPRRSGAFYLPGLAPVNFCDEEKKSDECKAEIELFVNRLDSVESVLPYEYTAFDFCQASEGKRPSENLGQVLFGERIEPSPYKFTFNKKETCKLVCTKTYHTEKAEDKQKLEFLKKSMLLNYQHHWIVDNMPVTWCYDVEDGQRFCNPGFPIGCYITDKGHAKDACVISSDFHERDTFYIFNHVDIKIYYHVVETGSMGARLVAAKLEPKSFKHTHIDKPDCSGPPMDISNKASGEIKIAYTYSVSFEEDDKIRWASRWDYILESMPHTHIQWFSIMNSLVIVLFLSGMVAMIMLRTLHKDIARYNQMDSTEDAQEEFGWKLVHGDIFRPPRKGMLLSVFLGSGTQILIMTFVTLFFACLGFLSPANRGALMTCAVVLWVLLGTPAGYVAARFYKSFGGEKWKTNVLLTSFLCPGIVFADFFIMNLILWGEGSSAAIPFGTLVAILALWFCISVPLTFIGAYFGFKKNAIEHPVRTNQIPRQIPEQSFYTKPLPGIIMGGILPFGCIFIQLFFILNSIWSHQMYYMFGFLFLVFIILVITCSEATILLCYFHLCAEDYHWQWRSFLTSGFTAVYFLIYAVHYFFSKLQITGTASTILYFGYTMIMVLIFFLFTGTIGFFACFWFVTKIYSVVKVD

| Target | log2 fold change (erlotinib) | log2 fold change [1] | log2 fold change [2] | log2 fold change [3] | log2 fold change [4] | log2 fold change [5] | log2 fold change [6] | log2 fold change [7] | log2 fold change [8] | log2 fold change [9] | log2 fold change (IRAK-1-4 Inhibitor I) | log2 fold change (ibrutinib) | log2 fold change [10] | log2 fold change (ralimetinib) | log2 fold change [11] | log2 fold change [12] | log2 fold change [13] | log2 fold change (pinometostat) | log2 fold change [14] | log2 fold change [15] |
| --- | --- | --- | --- | --- | --- | --- | --- | --- | --- | --- | --- | --- | --- | --- | --- | --- | --- | --- | --- | --- |
| TM9SF2 (UniProt Q99805) | 0.012 | 0.025 | 0.037 | -0.006 | 0.027 | -0.021 | 0.04 | 0.009 | -0.04 | 0.063 | 0.06 | 0.01 | -0.04 | -0.049 | 0.021 | -0.436 (active) | -0.012 | -0.003 | 0.008 | 0.027 |
| SRSF4 (UniProt Q08170) | -0.054 | 0.015 | -0.325 | 0.05 | -0.155 | -0.072 | -0.024 | -0.109 | 0.007 | -0.254 | -0.306 | 0.069 | -0.261 | 0.125 | 0.088 | -0.174 | 0.019 | 0.126 | -0.009 | -0.379 |
| SLC9A6 isoform 2 (UniProt Q92581) | -0.024 | 0.014 | 0.053 | 0.026 | -0.009 | 0.029 | -0.04 | -0.056 | -0.013 | 0.031 | 0.052 | 0.024 | 0.005 | -0.056 | -0.02 | 0.038 | 0.042 | 0.083 | 0.021 | 0.023 |
| SLC30A7 (UniProt Q8NEW0) | -0.004 | 0.175 | 0.062 | 0.006 | -0.086 | 0.077 | 0.109 | 0.004 | 0.016 | 0.132 | 0.035 | 0.063 | 0.032 | -0.098 | -0.075 | -0.186 | 0.011 | -0.007 | -0.058 | 0.06 |
| SMARCE1 (UniProt Q969G3) | 0.101 | 0.04 | 0.017 | 0 | 0.009 | 0 | 0.001 | -0.057 | 0.075 | -0.127 | -0.29 | 0.185 | -0.006 | 0.163 | -0.043 | -0.128 | -0.037 | -0.031 | 0.21 | -0.091 |
| SRPRA (UniProt P08240) | -0.01 | 0.061 | 0.073 | 0.007 | 0.054 | -0.048 | 0.063 | 0.003 | 0.001 | 0.006 | -0.024 | 0.015 | -0.028 | -0.002 | -0.058 | 0.021 | -0.006 | -0.001 | -0.033 | 0.269 (active) |
| TIPRL (UniProt O75663) | 0.055 | 0.097 | 0.031 | 0.009 | 0.049 | 0.036 | -0.002 | 0.03 | 0.021 | -0.041 | -0.011 | -0.005 | -0.067 | -0.007 | -0.065 | -0.173 | 0.048 | -0.015 | 0.069 | 0.017 |
| SRP72 (UniProt O76094) | 0.044 | 0.105 | -0.072 | -0.054 | 0.066 | 0.001 | 0.005 | -0.052 | -0.005 | -0.194 | -0.119 | -0.03 | -0.025 | 0.104 | -0.121 | -0.275 | 0.062 | 0.205 | -0.026 | -0.547 (active) |
